Data reported in PubChem BioAssay (NCATS).
Results filed as inconclusive are left out. A number with no mark means an inactive call. Active and inactive are the calls of the source. Unless noted, the call rests on the fitted dose curve; in most records, active means well fitted curve in either direction with a large enough effect (not every such curve was filed as active); inconclusive means small, poorly fitted or top-dose-only effect, or another doubt; inactive means flat fitted curve, though single readings scatter.

Tested on: not listed separately
Test: Cell Viability - SK-N-SH (AID 435; calls by dose curve;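 further: potency means the concentration at half of the fitted maximal effect; compound exposure lasted 40 h at 37 °C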)
Settings: SK-N-SH neuroblastoma cell viability qHTS
Summary of the method: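 SK-N-SH neuroblastoma cells (1500/well) treated 40 h at 37 °C in complete medium; viability read as cellular ATP by CellTiter-Glo luminescence. Normalized to DMSO and 100 uM tamoxifen; AC50 from Hill fits of qHTS concentration-response.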

| SMILES | Potency |
| --- | --- |
| Oc1c(Cl)ccc(Cl)c1Cl | > 92 µM |
| CCCCCO | > 92 µM |
| CCCCCCC(=O)O | > 92 µM |
| CCCCCCCCC/C=C/CC1CC(=O)OC1=O (configuration not stated) | > 92 µM |
| c1ccc(Nc2ccccc2)cc1 | > 92 µM |
| O=[N+]([O-])c1ccc(Cl)cc1Cl | > 92 µM |
| CCc1ccccc1 | > 92 µM |
| FC(F)(F)c1cccc(Cl)c1 | > 92 µM |
| FB(F)F | > 92 µM |
| C=C(C)C(=O)OC | > 92 µM |
| O=C(O)CN(CC(=O)O)CC(=O)O | > 92 µM |
| CC=O | > 92 µM |
| Cc1ccc(Cl)cc1 | > 92 µM |
| C=Cc1ccc(C=C)cc1 | > 92 µM |
| CC(O)CC(C)O (configuration not stated) | > 92 µM |
| O=C(Cl)c1c(Cl)cccc1Cl | > 92 µM |
| O=C(O)c1cccc([N+](=O)[O-])c1 | > 92 µM |
| Clc1cc(Cl)cc(Cl)c1 | > 92 µM |
| NC(N)=S | > 92 µM |
| CC(C)(O)CCC(C)(C)O | > 92 µM |

| SMILES | Potency |
| --- | --- |
| OC(CCl)CCl | > 92 µM |
| CCC(O)C(C)(C)C (configuration not stated) | > 92 µM |
| CNC(=O)c1ccccc1 | > 92 µM |
| CCNc1ccccc1 | > 92 µM |
| c1ccsc1 | > 92 µM |
| O=C(Cl)c1ccccc1[N+](=O)[O-] | > 92 µM |
| Cc1ccc2cccnc2c1 | > 92 µM |
| C/C(C=O)=C/c1ccccc1 | > 92 µM |
| CCCCCCCCCCCCC1CO1 (configuration not stated) | > 92 µM |
| CC(=O)OC(C)=O | > 92 µM |
| CC(C)c1ccccc1 | > 92 µM |
| COC(=O)c1ccccc1 | > 92 µM |
| C/C=C1\CC2C=CC1C2 (configuration not stated) | > 92 µM |
| C=C(C)C(=O)OCC(C)O (configuration not stated) | > 92 µM |
| NC(=O)c1ccccc1[N+](=O)[O-] | > 92 µM |
| CC(CCl)OC(C)CCl (configuration not stated) | > 92 µM |
| Cc1cccc([N+](=O)[O-])c1C(=O)O | > 92 µM |
| c1ccc(Oc2ccccc2)cc1 | > 92 µM |
| CN(C)CCCCl | > 92 µM |

Target: Mitogen-activated protein kinase 10 (Mus musculus) (UniProt Q61831)
Test: JNK3 AlphaScreen Assay (AID 530);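 further: kinase came from lysate of stimulated human HepG2 cells; signal reports phosphorylation of biotinylated GST-cJun 1-79 at Ser73 with 10 µM ATP; on the % scale 0 is the no-effect control and ±100 the full control effect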
Settings: JNK3 lysate, c-Jun phosphorylation; series mostly up to 57.1 µM
Summary of the method: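 Compound titrations were preincubated 15 minutes at room temperature with substrate, antibody and pre-activated JNK3-containing HepG2 lysate. Reactions were started with 10 uM ATP and stopped with EDTA-containing bead buffer for AlphaScreen detection.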

| SMILES | outcome |
| --- | --- |
| Oc1c(Cl)ccc(Cl)c1Cl | inactive |
| CCCCCO | inactive |
| CCCCCCC(=O)O | inactive |
| CCCCCCCCC/C=C/CC1CC(=O)OC1=O (configuration not stated) | inactive |
| c1ccc(Nc2ccccc2)cc1 | inactive |
| O=[N+]([O-])c1ccc(Cl)cc1Cl | inactive |
| CCc1ccccc1 | inactive |
| FC(F)(F)c1cccc(Cl)c1 | inactive |
| FB(F)F | inactive |
| C=C(C)C(=O)OC | inactive |
| O=C(O)CN(CC(=O)O)CC(=O)O | inactive |
| CC=O | inactive |
| Cc1ccc(Cl)cc1 | inactive |
| C=Cc1ccc(C=C)cc1 | inactive |
| CC(O)CC(C)O (configuration not stated) | inactive |
| O=C(Cl)c1c(Cl)cccc1Cl | inactive |
| O=C(O)c1cccc([N+](=O)[O-])c1 | inactive |
| Clc1cc(Cl)cc(Cl)c1 | inactive |
| NC(N)=S | inactive |
| CC(C)(O)CCC(C)(C)O | inactive |

| SMILES | outcome |
| --- | --- |
| OC(CCl)CCl | inactive |
| CCC(O)C(C)(C)C (configuration not stated) | inactive |
| CNC(=O)c1ccccc1 | inactive |
| CCNc1ccccc1 | inactive |
| c1ccsc1 | inactive |
| O=C(Cl)c1ccccc1[N+](=O)[O-] | inactive |
| Cc1ccc2cccnc2c1 | inactive |
| C/C(C=O)=C/c1ccccc1 | inactive |
| CCCCCCCCCCCCC1CO1 (configuration not stated) | inactive |
| CC(=O)OC(C)=O | inactive |
| CC(C)c1ccccc1 | inactive |
| COC(=O)c1ccccc1 | inactive |
| C/C=C1\CC2C=CC1C2 (configuration not stated) | inactive |
| C=C(C)C(=O)OCC(C)O (configuration not stated) | inactive |
| NC(=O)c1ccccc1[N+](=O)[O-] | inactive |
| CC(CCl)OC(C)CCl (configuration not stated) | inactive |
| Cc1cccc([N+](=O)[O-])c1C(=O)O | inactive |
| c1ccc(Oc2ccccc2)cc1 | inactive |
| CN(C)CCCCl | inactive |

Tested on: not listed separately
Test: Cell Viability - N2a (AID 540; active means well fitted cell-killing curve with a large enough effect;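 further: plate controls were DMSO alone for no effect and tamoxifen control for full effect; nearly all actives have a fitted effect of over 45% in size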)
Settings: N2a mouse neuroblastoma cell viability; activity change, negative = cytotoxicity: at 92.2 µM (top of the series)
Summary of the method: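 Mouse neuroblastoma N2a cells, 1500/well, exposed to compounds 40 h at 37 °C in complete medium. Viability measured as cellular ATP by CellTiter-Glo luminescence; AC50 from Hill fits of concentration-response.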

| SMILES | activity change, negative = cytotoxicity |
| --- | --- |
| Oc1c(Cl)ccc(Cl)c1Cl | -9.1% |
| CCCCCO | 3.49% |
| CCCCCCC(=O)O | -3.74% |
| CCCCCCCCC/C=C/CC1CC(=O)OC1=O (configuration not stated) | 11.9% |
| c1ccc(Nc2ccccc2)cc1 | -5.87% |
| O=[N+]([O-])c1ccc(Cl)cc1Cl | 10.8% |
| CCc1ccccc1 | -7.66% |
| FC(F)(F)c1cccc(Cl)c1 | -8.83% |
| FB(F)F | 5.96% |
| C=C(C)C(=O)OC | 2.46% |
| O=C(O)CN(CC(=O)O)CC(=O)O | -5.01% |
| CC=O | 1.14% |
| Cc1ccc(Cl)cc1 | 1.61% |
| C=Cc1ccc(C=C)cc1 | -7.69% |
| CC(O)CC(C)O (configuration not stated) | -8.39% |
| O=C(Cl)c1c(Cl)cccc1Cl | 1.05% |
| O=C(O)c1cccc([N+](=O)[O-])c1 | -0.379% |
| Clc1cc(Cl)cc(Cl)c1 | 4.86% |
| NC(N)=S | 7.78% |
| CC(C)(O)CCC(C)(C)O | 3.94% |

| SMILES | activity change, negative = cytotoxicity |
| --- | --- |
| OC(CCl)CCl | -4.88% |
| CCC(O)C(C)(C)C (configuration not stated) | 5.57% |
| CNC(=O)c1ccccc1 | -4.58% |
| CCNc1ccccc1 | 2.42% |
| c1ccsc1 | -9.01% |
| O=C(Cl)c1ccccc1[N+](=O)[O-] | 0.882% |
| Cc1ccc2cccnc2c1 | -6.28% |
| C/C(C=O)=C/c1ccccc1 | -1.48% |
| CCCCCCCCCCCCC1CO1 (configuration not stated) | 6.57% |
| CC(=O)OC(C)=O | 1.01% |
| CC(C)c1ccccc1 | -8.99% |
| COC(=O)c1ccccc1 | -10.2% |
| C/C=C1\CC2C=CC1C2 (configuration not stated) | 4.82% |
| C=C(C)C(=O)OCC(C)O (configuration not stated) | 6.96% |
| NC(=O)c1ccccc1[N+](=O)[O-] | -5.05% |
| CC(CCl)OC(C)CCl (configuration not stated) | 2.8% |
| Cc1cccc([N+](=O)[O-])c1C(=O)O | 11.2% |
| c1ccc(Oc2ccccc2)cc1 | -0.0485% |
| CN(C)CCCCl | -0.582% |
